Measurements: paper PMC4336329 (PLoS ONE, 2015)
Among all 310,000 compounds or so, about 14,000 (4.5%) showed an effect of 50% or more. Effects have a minus sign here. The list comes from a sample in which strong results are over-represented; it also holds similar structures and randomly drawn compounds.

target: human ether-à-go-go-related gene (hERG) potassium channel (human, UniProt Q12809); test: primary screen, population patch clamp on CHO cells stably expressing hERG; higher = less effect of the substance
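Also: peak tail current of the secondary pulse compared with the same well before compound.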

Sequence of human ether-à-go-go-related gene (hERG) potassium channel (Q12809 whole entry, looked up): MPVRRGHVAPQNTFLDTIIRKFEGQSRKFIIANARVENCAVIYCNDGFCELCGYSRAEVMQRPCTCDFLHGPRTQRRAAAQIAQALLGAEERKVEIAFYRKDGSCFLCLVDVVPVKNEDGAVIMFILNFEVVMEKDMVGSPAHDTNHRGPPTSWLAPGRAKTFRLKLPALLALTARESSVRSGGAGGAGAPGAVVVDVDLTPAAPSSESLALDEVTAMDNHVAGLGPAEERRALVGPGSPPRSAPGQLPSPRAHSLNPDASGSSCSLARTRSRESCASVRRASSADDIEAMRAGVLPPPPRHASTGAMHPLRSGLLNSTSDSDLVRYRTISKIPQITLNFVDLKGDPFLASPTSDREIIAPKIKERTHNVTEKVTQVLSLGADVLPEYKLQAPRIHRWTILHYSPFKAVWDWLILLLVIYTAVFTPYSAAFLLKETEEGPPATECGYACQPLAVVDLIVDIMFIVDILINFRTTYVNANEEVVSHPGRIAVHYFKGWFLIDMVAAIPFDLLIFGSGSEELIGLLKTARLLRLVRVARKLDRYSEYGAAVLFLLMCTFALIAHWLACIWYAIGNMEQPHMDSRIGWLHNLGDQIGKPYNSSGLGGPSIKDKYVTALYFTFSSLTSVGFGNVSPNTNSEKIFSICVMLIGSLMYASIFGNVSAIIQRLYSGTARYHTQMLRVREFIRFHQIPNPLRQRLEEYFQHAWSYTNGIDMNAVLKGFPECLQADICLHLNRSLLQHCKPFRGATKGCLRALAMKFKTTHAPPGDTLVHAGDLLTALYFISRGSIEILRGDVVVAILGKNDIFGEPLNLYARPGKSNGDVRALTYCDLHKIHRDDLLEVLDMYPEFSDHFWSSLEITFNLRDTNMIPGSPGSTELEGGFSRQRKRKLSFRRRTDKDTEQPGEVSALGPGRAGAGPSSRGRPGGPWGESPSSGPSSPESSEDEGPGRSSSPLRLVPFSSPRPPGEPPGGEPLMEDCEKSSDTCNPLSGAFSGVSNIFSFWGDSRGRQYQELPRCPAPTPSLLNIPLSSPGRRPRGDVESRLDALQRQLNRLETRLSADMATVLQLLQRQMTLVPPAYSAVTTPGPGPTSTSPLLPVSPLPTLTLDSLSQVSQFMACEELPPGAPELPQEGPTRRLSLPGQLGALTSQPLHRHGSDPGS

Question: With CCC(=O)/C=C1\Sc2ccccc2N1CC as the compound, how does the “hERG current change (%, negative = inhibition) at 10uM” value read?
Answer: The value was -3.72%.

Question: O=C1NCCCC1C(=O)N/N=C/c1ccccc1 (stereo not drawn) was tested. Which “hERG current change (%, negative = inhibition) at 10uM” value did it give?
Answer: The value was -4.35%.

Question: For O=C(Nc1ccccc1Oc1cccnc1)C1CCCN(Cc2cccc(Cl)c2)C1 (stereo not drawn), which “hERG current change (%, negative = inhibition) at 10uM” value is on record?
Answer: The value was -30.2%.

Question: For Cc1cc(NC(=O)CSc2nc3ccccc3c(=O)n2CCCC(=O)NCc2ccccc2)n[nH]1, which “hERG current change (%, negative = inhibition) at 10uM” value is on record?
Answer: Its value is -8.72%.

Question: Which “hERG current change (%, negative = inhibition) at 10uM” value does the source give for C=CCN(c1ccccc1)S(=O)(=O)c1cccc(C(=O)NC2CCC(O)CC2)c1 (stereo not drawn) here?
Answer: The value was -7.48%.

Question: CCOC(=O)c1c2c3c(cccc3n(C)c1=O)C(=O)c1ccccc1-2 was tested. Which “hERG current change (%, negative = inhibition) at 10uM” value did it give?
Answer: The value was -71.8%.

Question: Which “hERG current change (%, negative = inhibition) at 10uM” value does the source give for Cc1ccc(NC(=O)c2ccc(NCCN)c([N+](=O)[O-])c2)cc1Cl here?
Answer: The value was -14.3%.

Question: CNC(=S)N(Cc1cc2cc(C)cc(C)c2[nH]c1=O)C1CCCC1 was tested. Which “hERG current change (%, negative = inhibition) at 10uM” value did it give?
Answer: Its value is -3.94%.

Question: CCc1ccccc1NC(=O)CN1CCN(C(=O)C2CCN(C(=O)/C=C/c3ccccc3)CC2)CC1 was tested. Which “hERG current change (%, negative = inhibition) at 10uM” value did it give?
Answer: Its value is -72.9%.

Question: For CCN(CC)CCn1c2c(c(SCC(=O)Nc3nccs3)nc1=O)CCCC2, which “hERG current change (%, negative = inhibition) at 10uM” value is on record?
Answer: The value was -59.5%.

Question: Which “hERG current change (%, negative = inhibition) at 10uM” value does the source give for CCN1CCCC(OC(=O)c2cc(-c3ccccc3Cl)nc3ccccc23)C1.Cl (stereo not drawn) here?
Answer: Its value is -65.3%.

Question: How did the “hERG current change (%, negative = inhibition) at 10uM” value turn out when CC12CCC(=O)N1C(C(=O)N1CCN(c3cccc(Cl)c3)CC1)CS2 (stereo not drawn) was run?
Answer: Its value is -19.4%.

Question: With C=CCn1c(COc2ccccc2)nnc1SC(C)C(=O)N/N=C/c1cc(Cl)ccc1O (stereo not drawn) as the compound, how does the “hERG current change (%, negative = inhibition) at 10uM” value read?
Answer: The value was 0.335%.

Question: With COc1ccc(OCC(=O)Nc2ccc3c(c2)nc(CCN2CCN(C)CC2)n3C)cc1 as the compound, how does the “hERG current change (%, negative = inhibition) at 10uM” value read?
Answer: The value was -8.47%.

Question: Which “hERG current change (%, negative = inhibition) at 10uM” value does the source give for O=C(CCn1c(=O)[nH]c2ccsc2c1=O)N1CCN(c2ccc([N+](=O)[O-])cc2)CC1 here?
Answer: The value was -35.2%.

Question: With Cc1cccc(-c2nnc(SCc3ccc(C#N)cc3)n2Cc2ccco2)c1 as the compound, how does the “hERG current change (%, negative = inhibition) at 10uM” value read?
Answer: Its value is -89%.

Question: c1ccc2sc(-c3ccc4c(c3)OCO4)nc2c1 was tested. Which “hERG current change (%, negative = inhibition) at 10uM” value did it give?
Answer: Its value is -3.16%.

Question: Which “hERG current change (%, negative = inhibition) at 10uM” value does the source give for Cc1cccc(C(=O)N(NC(=O)Oc2ccccc2)C(C)(C)C)c1 here?
Answer: Its value is -13%.

Question: For CCCOc1ccc(C(=O)Nc2ccc3c(c2)OCO3)cc1, which “hERG current change (%, negative = inhibition) at 10uM” value is on record?
Answer: The value was 16.1%.

Question: How did the “hERG current change (%, negative = inhibition) at 10uM” value turn out when COc1ccc(CNCCC(c2ccc(OC)cc2)c2ccccc2OC)cc1 (stereo not drawn) was run?
Answer: The value was -74.2%.

Question: For CN(Cc1cnn(C)c1)C(=O)C1CCC(=O)N(Cc2ccc(Cl)cc2)C1 (stereo not drawn), which “hERG current change (%, negative = inhibition) at 10uM” value is on record?
Answer: The value was -9.64%.

Question: For COc1ccc(C2C3=C(CCCC3=O)Nc3nc(SCc4ccc(C(=O)O)cc4)nn32)cc1OC (stereo not drawn), which “hERG current change (%, negative = inhibition) at 10uM” value is on record?
Answer: The value was -3.79%.

Question: COc1ccc(CNC(=O)CN(C)Cc2ccc(C(C)(C)C)cc2)cc1.O=C(O)C(=O)O was tested. Which “hERG current change (%, negative = inhibition) at 10uM” value did it give?
Answer: The value was -4.44%.

Question: COc1cccc(CN2CCC(n3nccc3NC(=O)CCCc3ccccc3)CC2)c1 was tested. Which “hERG current change (%, negative = inhibition) at 10uM” value did it give?
Answer: Its value is -71.3%.

Question: With COc1ccc(/C=N/NC(=O)C(=O)N2CCN(c3ccccc3OC)CC2)cc1 as the compound, how does the “hERG current change (%, negative = inhibition) at 10uM” value read?
Answer: The value was -27.6%.

Question: Cc1ccc(-c2cc(C(=O)NC3CCN(Cc4ccccc4)CC3)c3ccccc3n2)cc1 was tested. Which “hERG current change (%, negative = inhibition) at 10uM” value did it give?
Answer: Its value is 7.42%.

Question: For Cc1c(NP(=O)(c2ccc(Br)cc2)c2ccc(Br)cc2)c(=O)n(-c2ccccc2)n1C, which “hERG current change (%, negative = inhibition) at 10uM” value is on record?
Answer: Its value is -65.7%.

Question: O=C(N/N=C/c1c(Cl)cccc1Cl)c1cccc(F)c1 was tested. Which “hERG current change (%, negative = inhibition) at 10uM” value did it give?
Answer: The value was 3.24%.

Question: CCC(=O)NCCc1nc2cc(NC(=O)c3ccc(F)cc3)ccc2n1C was tested. Which “hERG current change (%, negative = inhibition) at 10uM” value did it give?
Answer: Its value is 1.29%.

Question: With CCN(CC)Cc1cc(C(C)=O)ccc1OCC(C)C as the compound, how does the “hERG current change (%, negative = inhibition) at 10uM” value read?
Answer: The value was -31.5%.

Question: How did the “hERG current change (%, negative = inhibition) at 10uM” value turn out when CCn1cc(/C=C/c2cc[n+](C)cc2)c2ccccc21.[I-] was run?
Answer: Its value is -56.1%.

Question: For O=C(Nc1ccc(Br)cc1)c1cnccn1, which “hERG current change (%, negative = inhibition) at 10uM” value is on record?
Answer: The value was -2.9%.

Question: With CCN(Cc1ccccc1)C(=O)c1c(-c2ccccc2Cl)noc1C as the compound, how does the “hERG current change (%, negative = inhibition) at 10uM” value read?
Answer: The value was -9.34%.

Question: Which “hERG current change (%, negative = inhibition) at 10uM” value does the source give for N#CC[C@H](Cc1ccccc1)N1CC[C@@H](NC(=O)OCc2ccccc2)CCC1=O here?
Answer: Its value is -45.1%.

Question: With COC(=O)C1=CO[C@@H](O[C@@H]2O[C@H](CO)[C@@H](O)[C@H](O)[C@H]2O)[C@H]2[C@@H]1C(=O)C[C@@H]2C as the compound, how does the “hERG current change (%, negative = inhibition) at 10uM” value read?
Answer: The value was 23.3%.

Question: COc1ccc(CNCC(O)(c2ccc(F)cc2)c2ccc(F)cc2)cc1 was tested. Which “hERG current change (%, negative = inhibition) at 10uM” value did it give?
Answer: Its value is -67.3%.

Question: With C(#Cc1ccccc1)CN1CCOCC1.Cl as the compound, how does the “hERG current change (%, negative = inhibition) at 10uM” value read?
Answer: Its value is 22.9%.

Question: Which “hERG current change (%, negative = inhibition) at 10uM” value does the source give for C=C1C(=O)[C@@]23[C@H](O)C[C@@H]4C(C)(C)CC[C@H](O)[C@]4(C)[C@@H]2C[C@H](O)[C@@H]1[C@H]3O here?
Answer: Its value is -0.141%.

Question: For CCOc1cc2[nH]c(=S)n(CCCN3CCCC3=O)c(=O)c2cc1OCC, which “hERG current change (%, negative = inhibition) at 10uM” value is on record?
Answer: Its value is -23.5%.

Question: For O=C(OCC(=O)N1CCc2ccccc2C1)c1ccc(Cl)c([N+](=O)[O-])c1, which “hERG current change (%, negative = inhibition) at 10uM” value is on record?
Answer: Its value is -20.7%.

Question: Which “hERG current change (%, negative = inhibition) at 10uM” value does the source give for CCC(Cc1ccccc1)NC(=O)/C=C/c1ccco1 (stereo not drawn) here?
Answer: Its value is 9.2%.

Question: CCn1c(SCC(=O)Nc2nc3ccc(OC)cc3s2)nnc1-c1ccoc1C was tested. Which “hERG current change (%, negative = inhibition) at 10uM” value did it give?
Answer: Its value is -32.3%.

Question: Cc1ccc(S(=O)(=O)NN2C(=O)/C(=C/c3ccc(C(=O)O)cc3)SC2=S)cc1 was tested. Which “hERG current change (%, negative = inhibition) at 10uM” value did it give?
Answer: Its value is 19.9%.

Question: For CN(C)Cc1c(O)ccc2c(=O)c(-c3ccc(Cl)cc3)coc12, which “hERG current change (%, negative = inhibition) at 10uM” value is on record?
Answer: The value was -9.92%.

Question: Clc1ccc(-c2cnc3ccccc3n2)cc1 was tested. Which “hERG current change (%, negative = inhibition) at 10uM” value did it give?
Answer: Its value is 9.07%.
